Bioassay records from PubChem.
The list is not random: actives were taken first. Their share in the collection is about 1.6%.
LYPLA1 inh: blocks human lysophospholipase 1, a PME1 counter-screen | O75608 | recombinant LYPLA1, FP-Rh probe fluorescence polarization | inhibition, % at 5.9 µM | 320,000 compounds, 0.16% hits;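 active = inhibition above the mean of all tested compounds plus 3 SD, set per campaign, cut at about 14% in these data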;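 note: inhibitors block serine hydrolase probe labeling of LYPLA1 so polarization falls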
Target sequence (O75608 whole entry, looked up): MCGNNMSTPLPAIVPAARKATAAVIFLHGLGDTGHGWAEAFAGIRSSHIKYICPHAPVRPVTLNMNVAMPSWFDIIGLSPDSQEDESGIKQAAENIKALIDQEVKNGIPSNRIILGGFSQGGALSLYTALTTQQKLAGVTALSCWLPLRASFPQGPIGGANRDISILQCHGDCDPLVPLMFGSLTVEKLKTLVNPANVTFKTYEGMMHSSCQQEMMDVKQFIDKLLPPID
PME-1 primary: blocks human protein phosphatase methylesterase 1; Q9Y570; recombinant PME-1, FP-Rh probe fluorescence polarization; inhibition, % at 5.9 µM; 320,000 compounds, 0.53% hits;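 active = inhibition above the campaign mean of all compounds plus 3 SD, cut at about 26% in these data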;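 note: competitive labeling of PME-1 active site by serine hydrolase directed probe; inhibitors block probe labeling so polarization falls and inhibition rises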
Target sequence (Q9Y570 whole entry, looked up): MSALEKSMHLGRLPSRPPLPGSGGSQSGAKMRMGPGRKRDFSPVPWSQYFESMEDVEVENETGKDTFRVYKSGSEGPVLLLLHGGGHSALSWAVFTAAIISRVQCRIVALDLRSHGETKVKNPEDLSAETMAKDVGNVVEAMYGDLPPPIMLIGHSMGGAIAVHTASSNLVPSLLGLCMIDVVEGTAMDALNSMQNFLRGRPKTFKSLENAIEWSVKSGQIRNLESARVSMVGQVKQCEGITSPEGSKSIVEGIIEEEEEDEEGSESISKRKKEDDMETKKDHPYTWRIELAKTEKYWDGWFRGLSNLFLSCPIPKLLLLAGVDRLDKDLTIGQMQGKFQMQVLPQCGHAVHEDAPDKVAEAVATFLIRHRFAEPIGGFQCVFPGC
MEX-5 binding: C. elegans MEX-5 TCR-2 RNA binding activity. Q9XUB2. MEX-5/FITC-TCR2 RNA binding, fluorescence polarization; hits give low values. activity score (negative = inhibition of binding), % at 10 µM. 300,000 compounds, 0.38% hits;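 active = inhibition past about -25% in most replicates, and total fluorescence under double the plate's negative control median, limit read from the data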
LYPLA2 counter: counter-screen for PME1 inhibitors: inhibitors of human LYPLA2. O95372. AID 2177. 320,000 compounds, 0.38% hits. inhibition, % at 5.9 µM. recombinant LYPLA2, FP-Rh probe fluorescence polarization;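 active = inhibition above the screen-wide mean plus 3 SD, limit set per campaign, cut at about 26% in these data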
Fam108B inh: counter-screen for RBBP9 inhibitors: inhibitors of mouse Fam108B. 300,000 compounds, 0.33% hits. recombinant Fam108B, FP-Rh probe fluorescence polarization. inhibition, % at 9.51 µM. AID 1947;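 active = inhibition above the screen mean inhibition plus 3 SD, computed separately per campaign, cut at about 18% in these data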;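 note: inhibitors lower polarization as less probe binds the enzyme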
PREPL inh: inhibits the human prolyl oligopeptidase-like enzyme; Q4J6C6; recombinant PREPL, fluorescence polarization activity-based probe; inhibition, % at 5.96 µM; 320,000 compounds, 0.68% hits; AID 2751; in the data active = inhibition above about 43%
Fam108b inh conf: Fam108b (mouse) hydrolase inhibition, confirmation assay; inhibition, % at 9.51 µM; 930 compounds, 44% hits; recombinant Fam108b, FP-Rh probe fluorescence polarization; shares compounds with Fam108B inh;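 active = inhibition above a limit from the primary screen, the mean over all compounds plus 3 SD, cut at about 19% in these data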;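 note: inhibitors free the probe so polarization falls as inhibition rises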
Fam108b ABPP HTS: mouse ABHD17B inhibition; 260 compounds, 44% hits; recombinant Fam108b, gel-based ABPP, fluorophosphonate probe; AID 588649; inhibition, % at 20 µM; shares compounds with Fam108B inh; in the data active = inhibition above about 40%
Each line names hits and unclear results; the compound was inactive in the other large screens (follow-up assays come after a bar, where shown).

CN1C(=O)/C(=C/c2ccc(C(=O)Nc3ccc(O)cc3C(=O)O)cc2)SC1=S	PME-1 primary 35.1, Fam108B inh 18.7 | Fam108b inh conf inactive
COC(=O)c1sc(NC(=S)NNC(=O)c2c(Br)c(C)nn2C)c(C(=O)OC)c1C	Fam108B inh 26.3 | Fam108b inh conf 24.4
O=C(COC(=O)CNC(=O)c1ccc(Cl)cc1)Nc1cccc(S(=O)(=O)N2CCCC2)c1	Fam108B inh 64 | Fam108b inh conf inactive
COc1ccc(/C=N/NC(=O)c2cc3c(OC)ccc(OC)c3[nH]2)cc1O	PME-1 primary 39.6, Fam108B inh 30.5 | Fam108b inh conf inactive
CCN(c1ccccc1)S(=O)(=O)c1ccc(NC(=O)c2nc(S(C)(=O)=O)ncc2Cl)cc1	Fam108B inh 38.1 | Fam108b inh conf 37.1 | Fam108b ABPP HTS 80.0
O=C(NC(=C(Cl)Cl)S(=O)(=O)c1ccc(Cl)cc1)c1ccccc1	none
CN(C)S(=O)(=O)c1cccc(NC(=O)COC(=O)c2cc(-c3cccc(Br)c3)nc3ccccc23)c1	Fam108B inh 31 | Fam108b inh conf 60 | Fam108b ABPP HTS 90
Cc1ccc(C(=O)N=c2sccn2C)o1	none
CCCCN(C(=O)CCC(=O)Nc1cc(C)on1)C(C(=O)NC1CCCC1)c1ccc(F)cc1 (stereo not drawn)	none
O=c1[nH]c(C2CCCN(S(=O)(=O)c3cccc(F)c3)C2)nc2c1nnn2Cc1ccccc1 (stereo not drawn)	none
Cc1cccc(C)c1NC(=O)Cn1c(CN2CCCCC2)nc2ccccc2c1=O	Fam108B inh 20.8 | Fam108b inh conf inactive
O=C1NN(c2cccc(Br)c2)C(=O)/C1=C/c1ccc(-c2cc([N+](=O)[O-])ccc2O)o1	Fam108B inh 20.5 | Fam108b inh conf inactive
CC(=NNC(=O)c1cccc(Cl)c1)C1C(=O)c2ccccc2C1=O	none (no result: LYPLA1 inh, PME-1 primary, MEX-5 binding, LYPLA2 counter, Fam108B inh, PREPL inh) | Fam108b ABPP HTS inactive
Nc1ccc2nc(-c3cccc(-c4nc5ccc(N)cc5[nH]4)c3)[nH]c2c1	PME-1 primary 51, Fam108B inh 25 | Fam108b inh conf 146 | Fam108b ABPP HTS 90
O=C(CN1CCCc2ccccc21)N/N=C/c1c(O)ccc2ccccc12	PME-1 primary 31, Fam108B inh 43 | Fam108b inh conf inactive
CC(=O)NCCn1ccc2ccccc21	Fam108B inh 22.0 | Fam108b inh conf inactive
COc1ccc(-c2oc(NC(=O)CCl)c(C#N)c2-c2ccc(OC)cc2)cc1	PME-1 primary 41.9, Fam108B inh 22.4 | Fam108b inh conf 33.7 | Fam108b ABPP HTS inactive
CCOC(=O)C1=C(C)N=c2s/c(=C\c3ccc(O)c([N+](=O)[O-])c3)c(=O)n2C1c1ccccc1OC (stereo not drawn)	Fam108B inh 28 | Fam108b inh conf 45
Cc1ccc(-c2nc(Nc3ccc(O)cc3)c3ccccc3n2)cc1	PME-1 primary 41, Fam108B inh 35 | Fam108b inh conf inactive
Cc1ccc(C2CCN(C(=O)Nc3ccc(F)cc3)C2)cc1 (stereo not drawn)	none
O=C1C(Nc2ccccc2)=CC(=NS(=O)(=O)c2cccs2)c2ccccc21	none (no result: LYPLA1 inh, PME-1 primary, MEX-5 binding, LYPLA2 counter, Fam108B inh, PREPL inh) | Fam108b ABPP HTS inactive
Cc1ccc(S(=O)(=O)Nc2csc(C)c2C(=O)O)cc1	Fam108B inh 47.4 | Fam108b inh conf inactive
CCOC(=O)c1cc(-c2ccccc2C)n(CC2CC(c3ccc(OC)cc3)=NO2)n1 (stereo not drawn)	none (no result: LYPLA1 inh, PME-1 primary, MEX-5 binding, LYPLA2 counter, Fam108B inh)
O=C(Cc1ccc(Cl)cc1)Nc1ccccc1N1CCOCC1	none
Cn1c(N)c(S(=O)(=O)NCc2ccc(Cl)cc2)c(=O)n(C)c1=O	none
COC(=O)c1ccc(=O)c2nc3/c(=C/O)c(O)cc(=O)c3[nH]c12	Fam108B inh 33.4 (no result: MEX-5 binding) | Fam108b inh conf 48.5
Cc1ccccc1NC1=C/C(=N\S(=O)(=O)c2cccs2)c2ccccc2C1=O	PME-1 primary 30, Fam108B inh 41 | Fam108b inh conf 60 | Fam108b ABPP HTS 60
CCC1CCCCN1CC(C)(C)NS(=O)(=O)c1ccccc1 (stereo not drawn)	none
COC(=O)c1c(NC(=O)C2CC2)sc2c1CCN(C(C)=O)C2	none
CCOc1cc(/C=N\NC(=O)c2c(C)nc3ccccn23)ccc1O	none
N=C1/C(=C\c2ccc(-c3cccc(C(=O)O)c3)o2)C(=O)N=C2SC=C(c3ccccc3)N12	Fam108B inh 23.6 | Fam108b inh conf inactive
Cc1cccc(NC(=O)/C(C#N)=C/c2ccc(Cl)cc2)n1	Fam108B inh 19.2 | Fam108b inh conf inactive
COc1ccc(C(=O)NNC(=S)NC(=O)c2cccc([N+](=O)[O-])c2)cc1	none (no result: MEX-5 binding)
NS(=O)(=O)c1ccc(N=Nc2c(-c3ccccc3)[nH]n(-c3nc(-c4ccccc4)cs3)c2=O)cc1	Fam108B inh 33 | Fam108b inh conf inactive
Cc1ccc(CNc2ccc(N3CCOCC3)cc2)s1	none
Cc1ccc(C(=O)NC(Cc2c[nH]c3ccccc23)C(=O)O)o1 (stereo not drawn)	none
Cc1ccc2nc(/C(C#N)=C/c3ccc(O)c(O)c3)[nH]c2c1	PME-1 primary 28.8, Fam108B inh 30.9 | Fam108b inh conf inactive
CC(=O)Nc1ccc(NC2=C/C(=N/S(=O)(=O)c3cccs3)c3ccccc3C2=O)cc1	Fam108B inh 41 | Fam108b inh conf 40
CCCCOc1ccc(C2OC34CCCCC3C(C#N)(C#N)C2(C#N)C(=N)O4)cc1 (stereo not drawn)	none (no result: MEX-5 binding)
c1ccc(Nc2nc3ccccc3n3nnnc23)cc1	none
O=C(NC(=S)NNC(=O)c1ccccc1O)c1cccc([N+](=O)[O-])c1	Fam108B inh 19.3 | Fam108b inh conf inactive
COc1cc(NC(=O)CSc2ccccc2)c(C(=O)O)cc1OC	none
Cn1c2ccccc2c2cc(C=NNC(=O)c3cc(O)ccc3O)ccc21	none (no result: LYPLA1 inh, PME-1 primary, MEX-5 binding, LYPLA2 counter, Fam108B inh, PREPL inh) | Fam108b ABPP HTS 85.0
Cc1cc(SCC(=O)c2ccc(O)c(O)c2)n2nc(C)c(-c3ccccc3)c2n1	Fam108B inh 18.3 | Fam108b inh conf inactive
CCOc1cc(C(c2c(C)[nH][nH]c2=O)c2c(C)[nH][nH]c2=O)cc(Cl)c1O	none
C=C(C)Cn1c(SCC(=O)N/N=C/c2c(O)ccc3ccccc23)nc2ccccc2c1=O	Fam108B inh 28.9 | Fam108b inh conf inactive
CC(=O)c1cc(O)c2ccccc2c1O	PME-1 primary 39.2, Fam108B inh 31.2 | Fam108b inh conf inactive
Cc1ccc(N(CC(=O)NCC2CCCO2)C(=O)CCC(=O)Nc2nccs2)cc1C (stereo not drawn)	none
N/C(=N\OC(=O)CCC1CCCC1)c1ccccc1	none
